The values below come from PubChem BioAssay (Tox21).

In assay [1] the target is Thyrotropin-releasing hormone receptor (Homo sapiens) (UniProt P34981). The assay can be described thus: qHTS assay to identify small molecule agonists of the thyrotropin-releasing hormone receptor (TRHR) signaling pathway (AID 1346891; calls by dose curve;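 further: HEK293 cells expressing TRHR with calcium dye readout; series mostly up to about 58 µM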). Summed up: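 Kinetic fluorescence (3 min, 1 s intervals) reported intracellular calcium after compound transfer onto TRHR-Hek293 cells pre-loaded with dye for 2 h at 37 °C.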
A general note: qHTS replaces the single test concentration by a dilution series.

Assay [2] is described as follows: Human pregnane X receptor (PXR) small molecule agonists, qHTS cell viability counter screen (AID 1346977). Further: nearly all actives have a fitted effect of over 50% in size. Summed up: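 HepG2 cells stably carrying the PXR-Luc reporter are cultured with 5% charcoal-stripped FBS and treated with compounds for 24hr. CellTiter-Fluor is added at 23hr and fluorescence is read after 1hr.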
Assay [3] in a line: Caspase-3/7 induction in HepG2 cells by small molecules, qHTS assay (AID 1346978). Further: nearly all actives have a fitted effect of over 15% in size. Summed up:
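Wild-type HepG2 cells, 2,000/well, settled 5 hr at 37 C and 5% CO2, then compound-treated for 17 hr; caspase-3/7 activity read by luminescent Caspase-Glo 3/7 after 30 min at room temperature.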

Assay [4] can be described thus: Caspase-3/7 induction in CHO-K1 cells by small molecules, qHTS cell viability counter screen (AID 1346979). Further: nearly all actives have a fitted effect of over 35% in size. Summed up:
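Seeding: 1,500 CHO-K1 cells/well. Rest: 5hr, 37C. Treatment: compounds in DMSO, 16hr. Read: CellTiter-Fluor, 1hr, fluorescence.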

Assay [5] can be described thus: Caspase-3/7 induction in CHO-K1 cells by small molecules, qHTS assay (AID 1346980). Further: nearly all actives have a fitted effect of over 15% in size. Summed up:
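Wild-type CHO-K1 cells exposed to compounds for 17hr at 37 C, 5% CO2. Caspase-3/7 activity then measured by Caspase-Glo 3/7 luminescence after 30min at room temperature.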

Assay [6] in a line: Caspase-3/7 induction in HepG2 cells by small molecules, qHTS cell viability counter screen (AID 1346981). Further: series mostly up to about 92 µM; nearly all actives have a fitted effect of over 30% in size. Summed up: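 Wild-type HepG2 cells (2,000/well) were allowed to settle for 5 hr at 37 C, 5% CO2, then dosed with compounds in DMSO by pin transfer. After 16 hr at 37 C, CellTiter-Fluor was added and fluorescence read 1 hr later.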
In assay [7] the target is Nuclear receptor subfamily 1 group I member 2 (Homo sapiens) (UniProt O75469). The assay can be described thus: Human pregnane X receptor (PXR) small molecule agonists, qHTS assay (AID 1346982). Further: nearly all actives have a fitted effect of over 35% in size. Summed up: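 PXR-Luc HepG2 cells (CYP3A4 promoter-driven luciferase) were seeded in medium with 5% charcoal-stripped FBS, left 5 hr at 37 C, then exposed to compounds in DMSO for 24 hr. Luminescence was read after ONE-Glo addition.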

Assay [8] concerns the target Cytochrome P450 2D6 (Homo sapiens) (UniProt P10635). The assay can be described thus: Cytochrome P450 Family 2 Subfamily D Member 6 (CYP2D6) small molecule antagonists: luciferase reporter qHTS assay (AID 1671196). Further: nearly all actives have a fitted effect of over 50% in size. Further: potency means the concentration at half of the fitted maximal effect. Summed up: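 CYP2D6 enzyme–substrate mix was held with compound for 10 min at room temperature, then NADPH regeneration solution was added and the reaction ran 1 h at room temperature. Luciferin product was detected by luminescence after 20 min with detection reagent.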
A general note: In a reporter assay the amount or activity of a reporter protein is the signal.

Assay [9] has as its target Cytochrome P450 2C19 (Homo sapiens) (UniProt P33261). The assay can be described thus: Cytochrome P450 Family 2 Subfamily C Member 19 (CYP2C19) small molecule antagonists: luciferase reporter qHTS assay (AID 1671197). Further: series mostly up to about 120 µM; nearly all actives have a fitted effect of over 65% in size. Summed up:
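Luminescent readout of CYP2C19 activity: luciferin product detected 20 min after adding detection reagent. Before that, compound and enzyme-substrate mix preincubated 10 min at room temperature; NADPH-regenerating system started a 1 h, 37C reaction. Ketoconazole as positive control.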

The target of assay [10] is Cytochrome P450 2C9 (Homo sapiens) (UniProt P11712). The experiment in a line: Cytochrome P450 Family 2 Subfamily C Member 9 (CYP2C9) small molecule antagonists: luciferase reporter qHTS assay (AID 1671198). Further: nearly all actives have a fitted effect of over 50% in size. Further: potency means the concentration at half of the fitted maximal effect. Summed up:
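P450-Glo proluciferin substrate with CYP2C9 enzyme; 10 min RT preincubation, then NADPH regeneration 1 h at 37C; luciferin detection reagent 20 min RT, luminescence in relative luminescence units.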

The target of assay [11] is Cytochrome P450 1A2 (Homo sapiens) (UniProt P05177). The experiment in a line: Cytochrome P450 Family 1 Subfamily A Member 2 (CYP1A2) small molecule antagonists: luciferase reporter qHTS assay (AID 1671199). Further: nearly all actives have a fitted effect of over 50% in size. Further: potency means the concentration at half of the fitted maximal effect. Summed up: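 Human CYP1A2 activity measured with a P450-Glo proluciferin substrate; compounds in DMSO preincubated 10 min at room temperature with enzyme-substrate mix, then NADPH regeneration system added for 1 h. Luciferin detection reagent, 20 min, luminescence read.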

Assay [12] has as its target Voltage-gated inwardly rectifying potassium channel KCNH2 (Homo sapiens) (UniProt Q12809). The assay can be described thus: Human Ether-a-go-go-Related Gene (hERG) channel small molecule antagonists: fluorescence cell-based qHTS assay (AID 1671200). Summed up:
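First, 1000 cells per well are seeded and cultured overnight at 37 C. Next, FluxOR II dye is loaded for 1 h at room temperature, protected from light. After 10 more minutes, stimulus is added and fluorescence is read.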

The target in assay [13] is Cytochrome P450 3A4 (Homo sapiens) (UniProt P08684). The experiment in a line: Cytochrome P450 Family 3 Subfamily A Member 4 (CYP3A4) small molecule antagonists: luciferase reporter qHTS assay (AID 1671201). Summed up: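 Enzyme and proluciferin substrate are mixed with test chemicals for 10 min, then NADPH regeneration system drives turnover for 1 h at room temperature. A detection reagent halts the reaction; luminescence after 20 min gives relative activity.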

Assay [14] addresses Nuclear receptor subfamily 1 group I member 2 (Homo sapiens) (UniProt O75469). The experiment in a line: Human pregnane X receptor (PXR) activation by small molecules, qHTS assay (AID 1346985). Further: nearly all actives have a fitted effect of over 40% in size. Summed up:
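DPX-2 cells (HepG2 co-transfected with a PXR response element and a CYP3A4-promoter luciferase construct) were seeded at 2,000 per well, rested 5 hr at 37C, then exposed to DMSO-dissolved compounds for 24 hr. Activation was read as luciferase luminescence.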

Assay [15] has the same target. The experiment in a line: CYP3A4 induction through human pregnane X receptor (PXR) by small molecules, qHTS assay (AID 1346984). Further: nearly all actives have a fitted effect of over 40% in size. Summed up: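 DPX-2 cells (HepG2 co-transfected with PXR and CYP3A4 promoter-luciferase) treated with compounds 24 h at 37C; luciferin-IPA CYP3A4 substrate 3uM final added for 3 h, then One-Glo; luminescence read. qHTS format.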

Unmarked numbers belong to inactive results. Inconclusive results are not listed. The source made the active and inactive calls. Unless noted, the call rests on the fitted dose curve; in most records, active means well fitted curve in the direction sought with a large enough effect in the repeat runs; inconclusive means weak or mixed curves; inactive means no such curve, though single readings can be large; an effect the other way counts as inactive or inconclusive.
On the % scale 0 is the no-effect control and ±100 the full control effect.

Chain of Cytochrome P450 2C9 (Homo sapiens) (P11712 whole entry, looked up): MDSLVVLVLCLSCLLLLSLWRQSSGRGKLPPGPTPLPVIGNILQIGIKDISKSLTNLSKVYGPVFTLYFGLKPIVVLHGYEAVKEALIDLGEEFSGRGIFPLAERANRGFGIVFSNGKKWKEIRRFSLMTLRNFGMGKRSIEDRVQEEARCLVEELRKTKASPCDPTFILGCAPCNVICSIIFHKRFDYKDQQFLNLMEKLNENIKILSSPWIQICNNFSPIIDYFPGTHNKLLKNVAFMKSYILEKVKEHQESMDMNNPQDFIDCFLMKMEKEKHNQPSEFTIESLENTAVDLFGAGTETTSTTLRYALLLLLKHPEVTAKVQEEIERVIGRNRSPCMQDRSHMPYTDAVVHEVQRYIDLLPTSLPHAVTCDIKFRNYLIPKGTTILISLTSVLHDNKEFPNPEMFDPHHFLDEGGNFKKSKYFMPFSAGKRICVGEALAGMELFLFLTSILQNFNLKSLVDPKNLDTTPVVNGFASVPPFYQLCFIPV
Chain of Voltage-gated inwardly rectifying potassium channel KCNH2 (Homo sapiens) (Q12809 whole entry, looked up): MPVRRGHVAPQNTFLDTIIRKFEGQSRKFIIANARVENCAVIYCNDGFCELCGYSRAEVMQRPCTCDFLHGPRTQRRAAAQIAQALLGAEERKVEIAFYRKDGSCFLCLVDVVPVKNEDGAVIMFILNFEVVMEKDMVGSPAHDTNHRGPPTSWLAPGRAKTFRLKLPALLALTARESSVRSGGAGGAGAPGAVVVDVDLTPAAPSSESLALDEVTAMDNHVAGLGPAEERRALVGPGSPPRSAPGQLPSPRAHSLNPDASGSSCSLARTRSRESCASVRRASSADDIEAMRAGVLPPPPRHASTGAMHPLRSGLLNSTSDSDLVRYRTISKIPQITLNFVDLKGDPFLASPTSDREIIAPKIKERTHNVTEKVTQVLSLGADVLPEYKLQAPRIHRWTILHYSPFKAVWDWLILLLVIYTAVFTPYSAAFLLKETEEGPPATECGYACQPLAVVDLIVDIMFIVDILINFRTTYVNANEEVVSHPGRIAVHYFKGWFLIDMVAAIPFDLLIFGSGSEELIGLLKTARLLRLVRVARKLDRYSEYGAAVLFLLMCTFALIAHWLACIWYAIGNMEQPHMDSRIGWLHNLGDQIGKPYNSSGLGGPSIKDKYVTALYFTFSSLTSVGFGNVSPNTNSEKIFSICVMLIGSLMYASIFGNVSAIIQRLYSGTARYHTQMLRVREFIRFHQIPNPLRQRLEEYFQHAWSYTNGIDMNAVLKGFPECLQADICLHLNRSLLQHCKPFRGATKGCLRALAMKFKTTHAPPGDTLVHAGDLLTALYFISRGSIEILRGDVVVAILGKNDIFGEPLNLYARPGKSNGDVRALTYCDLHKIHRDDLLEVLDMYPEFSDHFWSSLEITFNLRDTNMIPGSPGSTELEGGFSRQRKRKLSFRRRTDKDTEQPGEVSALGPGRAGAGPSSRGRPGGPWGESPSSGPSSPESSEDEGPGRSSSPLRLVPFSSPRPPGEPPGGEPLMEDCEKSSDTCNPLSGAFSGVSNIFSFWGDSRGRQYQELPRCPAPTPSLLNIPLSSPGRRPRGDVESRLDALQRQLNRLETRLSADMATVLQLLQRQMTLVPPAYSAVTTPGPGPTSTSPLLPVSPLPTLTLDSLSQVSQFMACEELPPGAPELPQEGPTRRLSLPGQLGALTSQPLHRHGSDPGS
Chain of Nuclear receptor subfamily 1 group I member 2 (Homo sapiens) (O75469 whole entry, looked up): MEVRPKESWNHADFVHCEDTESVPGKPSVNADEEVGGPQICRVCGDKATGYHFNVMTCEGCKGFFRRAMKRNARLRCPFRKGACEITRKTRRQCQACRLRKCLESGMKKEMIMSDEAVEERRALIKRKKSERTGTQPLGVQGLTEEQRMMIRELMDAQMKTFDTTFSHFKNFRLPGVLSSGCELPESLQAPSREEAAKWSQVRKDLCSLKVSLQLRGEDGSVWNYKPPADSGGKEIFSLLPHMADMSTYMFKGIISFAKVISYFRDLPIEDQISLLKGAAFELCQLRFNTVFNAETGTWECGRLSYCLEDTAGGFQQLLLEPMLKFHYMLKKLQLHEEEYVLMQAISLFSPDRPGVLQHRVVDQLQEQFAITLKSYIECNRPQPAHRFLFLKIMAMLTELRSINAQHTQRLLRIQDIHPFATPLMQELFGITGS
Chain of Thyrotropin-releasing hormone receptor (Homo sapiens) (P34981 whole entry, looked up): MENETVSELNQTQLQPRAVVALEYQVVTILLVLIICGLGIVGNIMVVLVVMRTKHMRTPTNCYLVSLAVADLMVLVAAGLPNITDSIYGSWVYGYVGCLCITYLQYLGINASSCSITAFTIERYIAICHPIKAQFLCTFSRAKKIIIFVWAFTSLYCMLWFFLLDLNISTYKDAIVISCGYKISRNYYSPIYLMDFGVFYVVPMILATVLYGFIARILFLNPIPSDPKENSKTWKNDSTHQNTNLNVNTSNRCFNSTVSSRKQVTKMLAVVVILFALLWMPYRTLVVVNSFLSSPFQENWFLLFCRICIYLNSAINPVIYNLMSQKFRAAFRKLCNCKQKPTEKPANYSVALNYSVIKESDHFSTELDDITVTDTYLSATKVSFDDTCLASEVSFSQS
Chain of Cytochrome P450 1A2 (Homo sapiens) (P05177 whole entry, looked up): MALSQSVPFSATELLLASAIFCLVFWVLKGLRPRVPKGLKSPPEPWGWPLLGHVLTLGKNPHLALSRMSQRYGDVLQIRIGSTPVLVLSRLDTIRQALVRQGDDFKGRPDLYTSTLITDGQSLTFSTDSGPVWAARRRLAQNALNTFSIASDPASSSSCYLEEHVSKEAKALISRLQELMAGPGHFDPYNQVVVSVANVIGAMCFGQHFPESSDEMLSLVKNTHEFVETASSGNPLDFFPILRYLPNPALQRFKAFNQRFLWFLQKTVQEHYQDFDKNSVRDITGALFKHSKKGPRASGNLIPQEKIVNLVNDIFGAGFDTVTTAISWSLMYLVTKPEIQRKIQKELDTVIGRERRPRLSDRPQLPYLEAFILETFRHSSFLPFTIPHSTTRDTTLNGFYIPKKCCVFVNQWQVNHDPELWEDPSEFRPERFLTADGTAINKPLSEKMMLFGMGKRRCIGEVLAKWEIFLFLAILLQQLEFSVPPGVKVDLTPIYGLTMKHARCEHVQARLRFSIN
Chain of Cytochrome P450 2D6 (Homo sapiens) (P10635 whole entry, looked up): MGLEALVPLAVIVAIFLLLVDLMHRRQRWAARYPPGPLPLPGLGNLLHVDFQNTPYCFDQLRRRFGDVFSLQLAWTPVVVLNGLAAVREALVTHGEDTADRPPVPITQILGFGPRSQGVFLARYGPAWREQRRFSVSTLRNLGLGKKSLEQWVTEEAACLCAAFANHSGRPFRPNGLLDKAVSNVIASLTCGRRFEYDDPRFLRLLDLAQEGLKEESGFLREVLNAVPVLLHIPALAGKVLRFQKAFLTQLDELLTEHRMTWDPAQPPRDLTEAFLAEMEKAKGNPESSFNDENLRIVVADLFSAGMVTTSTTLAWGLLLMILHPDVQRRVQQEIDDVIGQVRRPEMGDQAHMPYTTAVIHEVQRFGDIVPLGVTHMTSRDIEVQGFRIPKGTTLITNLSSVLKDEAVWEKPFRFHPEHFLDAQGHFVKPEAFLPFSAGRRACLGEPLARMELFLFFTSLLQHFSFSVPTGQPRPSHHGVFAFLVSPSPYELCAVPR
Chain of Cytochrome P450 3A4 (Homo sapiens) (P08684 whole entry, looked up): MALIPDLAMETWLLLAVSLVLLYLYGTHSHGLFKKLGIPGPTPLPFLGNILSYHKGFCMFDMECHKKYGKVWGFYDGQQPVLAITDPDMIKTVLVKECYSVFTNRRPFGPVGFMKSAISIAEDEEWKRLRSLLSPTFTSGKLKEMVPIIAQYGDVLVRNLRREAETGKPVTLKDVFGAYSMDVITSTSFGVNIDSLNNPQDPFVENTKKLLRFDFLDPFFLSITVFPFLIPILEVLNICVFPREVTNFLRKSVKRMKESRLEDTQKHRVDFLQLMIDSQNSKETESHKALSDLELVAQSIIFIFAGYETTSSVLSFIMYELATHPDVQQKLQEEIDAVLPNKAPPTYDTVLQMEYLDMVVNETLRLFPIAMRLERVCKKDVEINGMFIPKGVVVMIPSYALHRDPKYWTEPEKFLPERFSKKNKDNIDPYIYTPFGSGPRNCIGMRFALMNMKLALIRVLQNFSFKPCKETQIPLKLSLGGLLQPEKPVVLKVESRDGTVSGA
Chain of Cytochrome P450 2C19 (Homo sapiens) (P33261 whole entry, looked up): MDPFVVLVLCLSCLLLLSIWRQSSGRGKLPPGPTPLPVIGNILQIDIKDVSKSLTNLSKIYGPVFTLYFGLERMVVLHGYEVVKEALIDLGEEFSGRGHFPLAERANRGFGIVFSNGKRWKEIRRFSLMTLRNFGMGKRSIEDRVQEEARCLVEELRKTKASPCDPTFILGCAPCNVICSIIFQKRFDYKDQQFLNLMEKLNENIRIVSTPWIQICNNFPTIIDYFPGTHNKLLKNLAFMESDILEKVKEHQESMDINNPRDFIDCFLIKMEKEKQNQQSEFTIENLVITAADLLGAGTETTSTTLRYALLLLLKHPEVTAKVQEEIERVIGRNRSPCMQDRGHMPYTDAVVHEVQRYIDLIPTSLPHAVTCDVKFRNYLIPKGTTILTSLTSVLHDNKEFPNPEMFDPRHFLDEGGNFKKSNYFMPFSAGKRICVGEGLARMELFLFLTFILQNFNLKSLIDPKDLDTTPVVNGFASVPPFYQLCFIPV

Turning to `CN(C)N=Nc1ccccc1`, the compound was classed as inactive in assay [1], in [3], in assay [5] and in assay [6]. Moreover, the Potency entry in assay [2], in assay [4], in assay [7], in [8], in assay [9] and in assay [10] was “inactive” each time. Also, the Potency entry in assay [11] and in assay [12] was “inactive” throughout.

Take `N#CCN(CC#N)CCN(CC#N)CC#N`: the compound was classed as inactive in [1], in assay [3], in assay [5] and in assay [6]. Besides, the Potency entry in assay [2], in assay [4], in assay [7], in assay [8], in assay [9] and in assay [10] was “inactive” in each case. Besides, the Potency result in assay [13] was “inactive”.

With `C=C[Si](OC)(OC)OC`, the outcome in [1], in assay [3], in assay [5] and in assay [6] was inactive. Besides, the Potency entry in [2], in [4], in [7], in assay [8], in assay [9] and in [10] was “inactive” throughout. Besides, in assay [12], the Potency entry was “inactive”. In addition, in assay [11], the Potency is 34.2 µM (active).

`CC1=CC(=O)CCC1`: the compound was called inactive in assay [1], in assay [3], in assay [5] and in assay [6]. Besides, the Potency entry in assay [2], in assay [4], in assay [7], in [8], in assay [9] and in assay [10] was “inactive” throughout. Further, the Potency entry in assay [11] and in [13] was “inactive” throughout.

Consider `CCn1cc(C(=O)O)c(=O)c2cc(F)c(N3CCN(C)CC3)cc21`, for which the results for the activation in assay [1] and in assay [7] were 0.129% [at 11.8 µM] and -5.92% [at 19 µM], respectively. For the same compound, the figures for the activity change, negative = cytotoxicity in assay [2], in [4] and in [6] were 4.23% [at 19 µM], 6.37% [at 19 µM] and 0.0199% [at 19 µM], respectively. The caspase activation in assay [3] was -0.273% [at 19 µM]. Besides, the caspase-3/7 activation in assay [5] is 0.47% [at 19 µM]. The Potency result in [14] was “inactive”.

`Cc1ncc(CSSCc2cnc(C)c(O)c2CO)c(CO)c1O`: the result in assay [1], in assay [3], in [5] and in assay [6] was inactive. Besides, the Potency entry in [2], in [4], in assay [7], in [15], in assay [14] and in [12] was “inactive” in each case. Further, the Potency in assay [8] is 6.17 µM (active); in assay [10] it was 8.71 µM (active).

For the compound `CCCCCCCCCCCl`, the compound was called inactive in [1], in [3], in assay [5] and in assay [6]. In addition, the Potency result in assay [2], in assay [4], in [7], in assay [8], in assay [9] and in assay [10] was “inactive” in each case. For the same compound, the Potency result in assay [12] and in [13] was “inactive” each time. Also, the Potency in assay [11] is 32.2 µM (active).

Turning to `CC(O)CN(CCCN(C)C)CCCN(C)C` (stereo not given), the compound was called inactive in assay [1], in assay [3], in assay [5] and in assay [6]. Besides, the Potency entry in assay [2], in assay [4], in assay [7], in assay [8], in [9] and in assay [10] was “inactive” throughout. In addition, the Potency result in assay [11], in assay [12] and in assay [13] was “inactive” in each case.

Take `CN1[C@@H]2CC[C@H]1CC(NC(=O)n1c(=O)[nH]c3ccccc31)C2` (stereo not given in full): the result in assay [1], in [3], in assay [5] and in assay [6] was inactive. Moreover, the Potency entry in assay [2], in assay [4], in [7], in assay [9], in assay [10] and in assay [11] was “inactive” throughout. Besides, in assay [13], the Potency entry was “inactive”. Moreover, the Potency in [8] is 0.776 µM (active).
